Results filed as inconclusive are left out. The source made the active and inactive calls. Unless noted, calls follow the shape of the dose curve; as a rule, active = well fitted curve in the direction sought with a large enough effect in the repeat runs; inconclusive = weak or mixed curves; inactive = no such curve, though single readings can be large; an effect the other way counts as inactive or inconclusive.
How the values were obtained:
[1] = target: Retinoic acid receptor RXR-alpha (Homo sapiens) (UniProt P19793); assay: qHTS assay to identify small molecule agonists of the RXR signaling pathway (AID 1159527; calls by dose curve; also: nearly all actives have a fitted effect of over 35% in size)
Method in brief: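 GeneBLAzer RXR-alpha-UAS-bla HEK 293T cells in 2% charcoal-stripped FBS medium were exposed to compounds for 16 hr at 37 C in agonist mode. Beta-lactamase reporter read as 460/530 nm FRET ratio after 2 hr substrate loading.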

[2] = qHTS assay to identify small molecule agonists of the RXR signaling pathway - cell viability counter screen (AID 1159529); also: nearly all actives have a fitted effect of over 50% in size
Method in brief: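 RXR-alpha-UAS-bla HEK 293T cells in medium with 2% charcoal-stripped FBS were pre-incubated 5 hr, then compound-treated 16 hr at 37 C. Viability was read by CellTiter-Glo luminescence in the same wells as the beta-lactamase assay, with tetraoctyl ammonium bromide as positive control.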

[3] = qHTS assay to identify small molecule antagonists of the retinoid acid receptor (RAR) signaling pathway - cell viability counter screen (AID 1159551); also: nearly all actives have a fitted effect of over 35% in size
Method in brief: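 Cells (C3RL4) are plated, incubated overnight, dosed with compound in DMSO, then given retinol at 1 uM final. After 6 h at 37 C, CellTiter-Glo is added and luminescence read following 30 min at room temperature.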

[4] = qHTS assay to identify small molecule antagonists of the retinoic acid receptor (RAR) signaling pathway (AID 1159552; also: nearly all actives have a fitted effect of over 50% in size)
Method in brief: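 Retinol signaling pathway inhibitors screened in C3RL4 RARE-luciferase reporter cells seeded overnight at 37 C, then compounds added with 1 uM (final) retinol as pathway substrate. After 6 hr at 37 C, luciferase luminescence read after 30 min at room temperature.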

[5] = qHTS assay to identify small molecule agonists of the retinoic acid receptor (RAR) signaling pathway (AID 1159553); settings: C3RL4 RARE luciferase reporter, agonist, 6 h; activation: at 73.3 µM (top of the series)
Method in brief: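 Seed C3RL4 reporter cells at 1,000 per well and incubate overnight at 37 C. Add compounds in DMSO, incubate 6 hr. Add luciferase reagent, wait 30 min at room temperature, read luminescence.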

[6] = qHTS assay to identify small molecule antagonists of the estrogen related receptor (ERR) signaling pathway from Tox21 library - cell viability counter screen (AID 1224834); also: nearly all actives have a fitted effect of over 30% in size
Method in brief: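 ERR cells, 2,000/well; 6 h settle at 37 C/5% CO2; pin-tool compound transfer in DMSO; 17.5 h at 37 C; CellTiter-Fluor, 30 min; fluorescence intensity.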

[7] = target: Luciferin 4-monooxygenase (Photinus pyralis) (UniProt P08659); assay: qHTS assay to identify small molecule inhibitors of firefly luciferase (AID 1224835); also: nearly all actives have a fitted effect of over 25% in size
Method in brief: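 Biochemical qHTS: compounds run as interplate titrations against purified firefly enzyme, with D-luciferin and ATP each at its KM concentration. Light output recorded by CCD imaging.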

[8] = qHTS assay to identify small molecule agonists of the constitutive androstane receptor (CAR) signaling pathway - cell viability counter screen (AID 1224836); also: nearly all actives have a fitted effect of over 45% in size
Method in brief: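 HepG2 cells stably carrying hCAR and a CYP2B6-2.2kb reporter; 15-concentration compounds plus PK11195 (final 0.75 uM), 23 hr at 37 C/5% CO2. Viability read by CellTiter-Fluor fluorescence.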

[9] = qHTS assay to identify small molecule antagonists of the constitutive androstane receptor (CAR) signaling pathway - cell viability counter screen (AID 1224837); also: nearly all actives have a fitted effect of over 45% in size
Method in brief: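 Viability was measured with CellTiter-Fluor in a HepG2 line carrying stably transfected hCAR and a CYP2B6-2.2kb construct. Cells were exposed for 23 hr at 37 C to 15 compound concentrations with 50 nM CITCO as agonist.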

[10] = target: Nuclear receptor subfamily 1 group I member 3 (Homo sapiens) (UniProt Q14994); assay: qHTS assay to identify small molecule antagonists of the constitutive androstane receptor (CAR) signaling pathway (AID 1224838);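 also: HepG2 cells stably expressing hCAR with CYP2B6 luciferase reporter stimulated by CITCO; nearly all actives have a fitted effect of over 40% in size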
Method in brief: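 Antagonist mode used CITCO at a final 50 nM to activate CAR in human hepatoma HepG2 cells carrying stable hCAR and a 2.2 kb CYP2B6 promoter-luciferase construct. Compounds were tested at 15 concentrations over 24 h, with luminescence as the end point.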
% is scaled to controls: 0 for no effect and ±100 for the full control effect.

Sequence of Luciferin 4-monooxygenase (Photinus pyralis) (P08659 whole entry, looked up): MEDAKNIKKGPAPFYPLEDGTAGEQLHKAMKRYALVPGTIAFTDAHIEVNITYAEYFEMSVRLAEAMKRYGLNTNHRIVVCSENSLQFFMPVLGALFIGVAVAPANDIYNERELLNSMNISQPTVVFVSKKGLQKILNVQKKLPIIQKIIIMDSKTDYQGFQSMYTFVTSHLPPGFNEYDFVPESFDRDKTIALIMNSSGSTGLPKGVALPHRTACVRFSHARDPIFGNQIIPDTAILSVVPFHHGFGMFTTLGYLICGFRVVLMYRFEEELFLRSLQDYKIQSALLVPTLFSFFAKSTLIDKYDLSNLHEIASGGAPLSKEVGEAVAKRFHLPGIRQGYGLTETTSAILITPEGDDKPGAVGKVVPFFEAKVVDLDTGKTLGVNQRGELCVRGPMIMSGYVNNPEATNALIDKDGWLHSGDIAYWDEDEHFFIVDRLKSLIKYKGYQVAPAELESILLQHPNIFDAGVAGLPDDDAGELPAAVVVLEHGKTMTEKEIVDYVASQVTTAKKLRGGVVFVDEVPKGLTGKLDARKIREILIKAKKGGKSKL
Sequence of Retinoic acid receptor RXR-alpha (Homo sapiens) (P19793 whole entry, looked up): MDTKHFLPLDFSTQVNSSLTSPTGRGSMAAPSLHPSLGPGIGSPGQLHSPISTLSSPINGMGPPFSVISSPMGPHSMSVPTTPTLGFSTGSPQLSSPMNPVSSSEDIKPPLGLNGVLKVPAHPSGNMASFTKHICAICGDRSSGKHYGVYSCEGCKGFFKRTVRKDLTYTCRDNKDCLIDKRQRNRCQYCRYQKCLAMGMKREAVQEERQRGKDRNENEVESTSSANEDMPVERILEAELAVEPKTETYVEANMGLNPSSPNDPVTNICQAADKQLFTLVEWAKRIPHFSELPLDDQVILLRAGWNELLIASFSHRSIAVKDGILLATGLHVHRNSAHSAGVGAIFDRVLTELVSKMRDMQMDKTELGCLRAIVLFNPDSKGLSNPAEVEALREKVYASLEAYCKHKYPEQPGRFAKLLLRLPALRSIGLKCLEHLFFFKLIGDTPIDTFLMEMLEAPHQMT
Sequence of Nuclear receptor subfamily 1 group I member 3 (Homo sapiens) (Q14994 whole entry, looked up): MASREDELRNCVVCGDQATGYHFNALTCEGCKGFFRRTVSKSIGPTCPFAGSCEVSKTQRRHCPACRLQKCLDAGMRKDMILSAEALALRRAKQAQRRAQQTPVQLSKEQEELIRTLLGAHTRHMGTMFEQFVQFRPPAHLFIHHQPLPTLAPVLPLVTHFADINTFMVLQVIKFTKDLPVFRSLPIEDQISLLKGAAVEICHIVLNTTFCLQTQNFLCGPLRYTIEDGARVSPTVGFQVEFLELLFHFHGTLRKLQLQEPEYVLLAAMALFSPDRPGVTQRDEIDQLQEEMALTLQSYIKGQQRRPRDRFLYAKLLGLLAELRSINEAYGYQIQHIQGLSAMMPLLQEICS

C=C[C@@H](C)CCC=C(C)C
inactive: Potency [1] | outcome [2] | outcome [3] | Potency [4] | Potency [5] | Potency [6] | Potency [7] | outcome [8] | Potency [9]

CN=C(NC#N)NCCSCc1csc(N=C(N)N)n1
inactive: Potency [1] | outcome [2] | outcome [3] | Potency [4] | Potency [5] | Potency [6] | Potency [7] | outcome [8] | Potency [9]

Nc1cc(C(=O)O)ccc1Cl
inactive: Potency [1] | outcome [2] | outcome [3] | Potency [4] | Potency [5] | Potency [6] | Potency [7] | outcome [8] | Potency [9]

COCCOCCOCCOC
inactive: Potency [1] | outcome [2] | outcome [3] | Potency [4] | Potency [5] | Potency [6] | Potency [7] | outcome [8] | Potency [9]

CCCCCC1CCCC(=O)O1 (stereo unspecified)
inactive: Potency [1] | outcome [2] | outcome [3] | Potency [4] | Potency [5] | Potency [6] | Potency [7] | outcome [8] | Potency [9]

CCC1COC(=O)O1 (stereo unspecified)
inactive: Potency [1] | outcome [2] | outcome [3] | Potency [4] | Potency [5] | Potency [6] | Potency [7] | outcome [8] | Potency [9]

CCCCCCCCCCCCCCCCCCN(C)C
inactive: Potency [1] | outcome [2] | outcome [3] | Potency [4] | Potency [5] | Potency [6] | Potency [7] | outcome [8] | Potency [9]

O=S(=O)(O)CCO
inactive: Potency [1] | outcome [2] | outcome [3] | Potency [4] | Potency [5] | Potency [6] | Potency [7] | outcome [8] | Potency [9]

COC(/C=C(\C)CCC=C(C)C)OC
inactive: Potency [1] | outcome [2] | outcome [3] | Potency [4] | Potency [5] | Potency [6] | Potency [7] | outcome [8] | Potency [9]

OC(CCN1CCCCC1)(c1ccccc1)c1ccccc1
inactive: Potency [1] | outcome [2] | outcome [3] | Potency [4] | Potency [5] | Potency [6] | Potency [7] | outcome [8] | Potency [9]

CCCCCC1Nc2cc(C(F)(F)F)c(S(N)(=O)=O)cc2S(=O)(=O)N1 (stereo unspecified)
inactive: Potency [1] | outcome [2] | outcome [3] | Potency [4] | Potency [5] | Potency [6] | Potency [7] | outcome [8] | Potency [9]

N#CCCOCCOCCC#N
inactive: Potency [1] | outcome [2] | outcome [3] | Potency [4] | Potency [5] | Potency [6] | Potency [7] | outcome [8] | Potency [9]

O=[Si]=O
inactive: Potency [1] | outcome [2] | outcome [3] | Potency [4] | Potency [5] | Potency [6] | Potency [7] | outcome [8] | Potency [9]

O=c1[nH]c(=O)c2ccccc2o1
inactive: Potency [1] | outcome [2] | outcome [3] | Potency [4] | Potency [5] | Potency [6] | Potency [7] | outcome [8] | Potency [9]

CCCCCCCCCCCCCCCCI
inactive: activation [1] 7.13% [at 15.8 µM] | activity change, negative = cytotoxicity [2] 14.9% [at 15.8 µM] | activity change, negative = cytotoxicity [3] -0.67% [at 19 µM] | activity, negative = inhibition [4] -6.93% [at 19 µM] | Potency [5] | viability change, negative = cytotoxic [6] 1.65% [at 19 µM] | activity change, negative = inhibition [7] 0.965% [at 23.6 µM] | viability change, negative = cytotoxic [8] -8.08% [at 19 µM] | activity change, negative = cytotoxicity [9] -13% [at 19 µM]

C1=CCC(c2ccccc2)CC1 (stereo unspecified)
inactive: Potency [1] | outcome [2] | outcome [3] | Potency [4] | Potency [5] | Potency [6] | Potency [7] | outcome [8] | Potency [9]

Nc1ccc(S(=O)(=O)Nc2ccccn2)cc1
inactive: Potency [1] | outcome [2] | outcome [3] | Potency [4] | Potency [5] | Potency [6] | Potency [7] | outcome [8] | Potency [9]

COCC(=O)Nc1c(I)c(C(=O)NCC(O)CO)c(I)c(C(=O)N(C)CC(O)CO)c1I (stereo unspecified)
inactive: Potency [1] | outcome [2] | outcome [3] | Potency [4] | Potency [5] | Potency [6] | Potency [7] | outcome [8] | Potency [9]

O=C1OC(=O)c2ccccc21
inactive: Potency [1] | outcome [2] | outcome [3] | Potency [4] | Potency [5] | Potency [6] | Potency [7] | outcome [8] | Potency [9]

CCNC(=O)NCCCOc1cccc(CN2CCCCC2)c1
inactive: Potency [1] | outcome [2] | outcome [3] | Potency [4] | Potency [5] | Potency [6] | Potency [7] | outcome [8] | Potency [9]

COC(=O)CCC(=O)O
inactive: Potency [1] | outcome [2] | outcome [3] | Potency [4] | Potency [5] | Potency [6] | Potency [7] | outcome [8] | Potency [9]

C[C@H](CCC(=O)NCC(=O)O)[C@H]1CC[C@H]2[C@@H]3[C@H](O)C[C@@H]4C[C@H](O)CC[C@]4(C)[C@H]3C[C@H](O)[C@]12C
inactive: Potency [1] | outcome [2] | outcome [3] | Potency [4] | Potency [5] | Potency [6] | Potency [7] | outcome [8] | Potency [9]

O=C(c1ccc2c(c1)C(=O)OC2=O)c1ccc2c(c1)C(=O)OC2=O
inactive: Potency [1] | outcome [2] | outcome [3] | Potency [4] | Potency [5] | Potency [6] | Potency [7] | outcome [8] | Potency [9]

CNC(=O)C(c1ccccc1)c1ccccc1
inactive: Potency [1] | outcome [2] | outcome [3] | Potency [4] | Potency [5] | Potency [6] | Potency [7] | outcome [8] | Potency [9]

COc1cc2c(Nc3ccc(Br)cc3F)ncnc2cc1OCC1CCN(C)CC1
inactive: Potency [1] | outcome [2] | outcome [3] | Potency [4] | Potency [5] | Potency [6] | Potency [7] | outcome [8] | Potency [9] | Potency [10]
